C diff HTS = blocks growth of Clostridium difficile; Clostridium difficile clinical isolate growth, OD600, 24 h; hits give low values; growth activity, negative = inhibition, % at 16 µg/mL (by protocol); actives 0.25% (n = 86,000);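 active means mean growth activity at or below -80% and every replicate also at or below -80%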;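 further: 0% = DMSO wells and -100% = levofloxacin 16 µg/mL wells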
Pf Dd2 inh = blocks growth of Plasmodium falciparum Dd2 parasites; activity change, % at 10 µM; actives 2.3% (n = 94,000); P. falciparum Dd2 growth, SYBR Green, 72 h; hits give low values; in the data active means activity change below about -80%
T cruzi growth = blocks T. cruzi growth in NIH3T3 culture; T. cruzi beta-gal in NIH3T3, GalScreen luminescence, 90 h; inhibition, % at 8.34 µM; actives 5.9% (n = 77,000); AID 624255;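 active means mean inhibition above about 93%, with at least 55% of replicates each passing it, limit read from the data, passing the limit was not always enough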
Starred values were filed as active, the others as inactive; x = no result given. Only some compounds are listed: those with a hit (about 6.7% of all), similar ones and a draw of the others.

SMILES	C diff HTS	Pf Dd2 inh	T cruzi growth
CCCNC(=O)N1[C@H](CNC(=O)c2ccccc2)[C@@H](c2ccccc2)[C@@H]1CO	2	-14	73
CCCNC(=O)N1[C@H](CO)[C@@H](c2ccc(-c3ccccc3F)cc2)[C@@H]1C#N	1	-16	56
COc1ccc(C#Cc2ccc([C@H]3[C@H](CO)N4CCCCN(S(=O)(=O)c5ccccc5)C[C@@H]34)cc2)cc1	64	-63	54
CCS(=O)(=O)N1CCCCN2[C@H](CO)[C@@H](c3ccc(-c4ccccc4)cc3)[C@@H]2C1	-2	5	63
C[C@@H]1CN([C@@H](C)CO)C(=O)c2cc(NC(=O)c3ccncc3)ccc2O[C@@H](C)CCCCO[C@H]1CN(C)Cc1ccc(C(F)(F)F)cc1	9	-81*	88
C[C@@H]1CN([C@@H](C)CO)C(=O)c2cc(NC(=O)Nc3cccc4ccccc34)ccc2O[C@@H](C)CCCCO[C@H]1CN(C)Cc1ccncc1	-3	0	55
Cc1ccccc1S(=O)(=O)N1CCCCN2[C@H](CO)[C@H](c3ccc(-c4ccccc4)cc3)[C@H]2C1	34	-82*	66
C[C@H]1CN([C@@H](C)CO)C(=O)Cc2cc(NC(=O)CCC(F)(F)F)ccc2O[C@H]1CN(C)C(=O)Nc1ccccc1	-11	12	-12
N#C[C@H]1[C@H](c2ccc(C#CCC3CCCC3)cc2)[C@@H](CO)N1C(=O)CN1CCOCC1	-4	-31	83
COc1cccc(S(=O)(=O)N(C)C[C@@H]2Oc3ncc(-c4cccc(C(=O)N(C)C)c4)cc3C(=O)N([C@@H](C)CO)C[C@@H]2C)c1	-2	-40	14
CCNC(=O)[C@H]1[C@H](CO)[C@H]2Cn3c(ccc(-c4ccccc4)c3=O)[C@H]2N1Cc1ccccc1	-1	-32	52
C[C@@H]1CN([C@H](C)CO)C(=O)c2cc(NC(=O)Nc3cccc4ccccc34)ccc2O[C@@H](C)CCCCO[C@@H]1CN(C)C(=O)C1CCCCC1	0	-91*	105
C[C@H]1CN([C@@H](C)CO)S(=O)(=O)c2ccc(C#CCN(C)C)cc2O[C@@H]1CN(C)C(=O)C1CCCCC1	-2	-34	x
COCC#Cc1cnc2c(c1)C(=O)N([C@H](C)CO)C[C@@H](C)[C@@H](CN(C)C(=O)Nc1cc(F)ccc1F)O2	0	-6	x
COc1cccc(S(=O)(=O)N[C@@H]2CC[C@H](CCNC(=O)Nc3cc(F)ccc3F)O[C@H]2CO)c1	1	1	-33
COc1ccc2c3c(n(C)c2c1)[C@@H](CO)N(C(=O)Nc1ccc(F)cc1)CC31CCN(C(=O)c2ccc3c(c2)OCO3)CC1	0	-71	x
COc1ccc(S(=O)(=O)N(C)C[C@H]2Oc3c(NS(=O)(=O)c4cccs4)cccc3C(=O)N([C@@H](C)CO)C[C@H]2C)cc1	-3	22	16
C[C@@H]1CN([C@@H](C)CO)C(=O)c2cccc(NC(=O)c3nc4ccccc4s3)c2O[C@H]1CN(C)C(=O)Nc1ccc2c(c1)OCO2	x	-90*	49
COc1ccc(NC(=O)N(C)C[C@H]2OCCCC[C@H](C)Oc3ccc(NC(=O)Nc4cccc5ccccc45)cc3C(=O)N([C@@H](C)CO)C[C@H]2C)cc1	2	-85*	-16
C[C@@H]1CCCCO[C@H](CN(C)C(=O)Nc2cccc3ccccc23)[C@H](C)CN([C@@H](C)CO)C(=O)c2cc(NC(=O)Nc3ccc4c(c3)OCO4)ccc2O1	7	-83*	49
C[C@H]1CN([C@@H](C)CO)C(=O)c2cc(NC(=O)Nc3cccc4ccccc34)ccc2O[C@H]1CN(C)C(=O)Nc1ccc(C(F)(F)F)cc1	4	-91*	6
C[C@@H]1CN([C@H](C)CO)C(=O)c2cc(NC(=O)Nc3ccc4c(c3)OCO4)ccc2O[C@@H](C)CCCCO[C@@H]1CN(C)S(=O)(=O)c1ccc(F)cc1	5	-84*	38
C[C@@H]1CCCCO[C@@H](CN(C)CC2CC2)[C@@H](C)CN([C@H](C)CO)C(=O)c2cc(NS(=O)(=O)c3cccs3)ccc2O1	1	2	31
C[C@@H]1CCCCO[C@@H](CN(C)C(=O)c2ccccc2)[C@@H](C)CN([C@@H](C)CO)C(=O)c2cc(NS(C)(=O)=O)ccc2O1	-3	x	9
CC(C)C#Cc1ccc2c(c1)O[C@@H](CN(C)Cc1ccccc1)[C@H](C)CN([C@H](C)CO)S2(=O)=O	11	-66	93
SMILES	C diff HTS	Pf Dd2 inh	T cruzi growth
C[C@H](CO)N1C[C@H](C)[C@@H](CN(C)Cc2ccc(-c3ccccc3)cc2)Oc2ccc(NC(=O)C3CC3)cc2C1=O	-8	-2	22
CO[C@@H]1CN(C)C(=O)c2cc(NC(=O)Nc3ccc(Cl)cc3)ccc2OC[C@H](C)NC[C@H]1C	0	-7	-48
C[C@@H]1CCCCO[C@H](CN(C)C(=O)Nc2ccc3c(c2)OCO3)[C@@H](C)CN([C@H](C)CO)C(=O)c2cc(NS(C)(=O)=O)ccc2O1	-5	29	-25
C[C@@H]1CN([C@H](C)CO)C(=O)c2cc(NC(=O)Nc3ccc(F)cc3)ccc2O[C@@H](C)CCCCO[C@H]1CN(C)S(=O)(=O)c1ccc(Cl)cc1	-7	-73	88
COc1cccc(S(=O)(=O)N[C@@H]2CC[C@H](CC(=O)NCc3ccc(F)cc3)O[C@@H]2CO)c1	-4	-10	26
CN(C)C(=O)[C@@H]1[C@@H](CO)[C@@H]2Cn3c(ccc(C4=CCCC4)c3=O)[C@@H]2N1Cc1ccccn1	5	-2	33
C[C@@H]1CN([C@H](C)CO)C(=O)c2cccc(NC(=O)Nc3cccc4ccccc34)c2O[C@@H]1CN(C)C(=O)Nc1ccc(C(F)(F)F)cc1	73	-92*	52
C[C@@H]1CCCCO[C@@H](CN(C)C(=O)Nc2cccc3ccccc23)[C@@H](C)CN([C@H](C)CO)C(=O)c2cc(NS(=O)(=O)c3cn(C)cn3)ccc2O1	-4	18	-18
Cc1ccccc1-c1ccc([C@@H]2[C@H](CO)N3CCCCN(C(=O)Nc4cccc(F)c4)C[C@@H]23)cc1	-96*	-36	52
Cc1ccc(S(=O)(=O)N[C@@H]2CC[C@H](CC(=O)NCCN3CCCCC3)O[C@@H]2CO)cc1	-2	13	-3
C[C@@H]1CN([C@@H](C)CO)C(=O)c2cccc(NC(=O)Nc3ccc4c(c3)OCO4)c2O[C@@H]1CN(C)Cc1ccc(-c2ccccc2)cc1	-96*	-47	35
C[C@@H]1CCCCO[C@@H](CN(C)C(=O)Nc2ccc(C(F)(F)F)cc2)[C@H](C)CN([C@H](C)CO)C(=O)c2cc(NC(=O)Nc3ccc(F)cc3)ccc2O1	7	-46	95
C[C@H]1CN([C@@H](C)CO)C(=O)c2cccc(NC(=O)CCCCCC(=O)Nc3ccccc3N)c2O[C@H]1CN(C)Cc1ccc(C(F)(F)F)cc1	7	-85*	x
C[C@@H]1CN([C@H](C)CO)C(=O)c2c(c3ccccc3n2C)-c2ccccc2CO[C@H]1CN(C)C(=O)c1cc(Cl)cc(Cl)c1	78	-31	x
C[C@H](CO)N1C[C@H](C)[C@@H](CN(C)S(=O)(=O)c2ccc(F)cc2)OCCCC[C@H](C)Oc2ccc(NC(=O)Nc3cccc4ccccc34)cc2C1=O	-1	-40	85
Cc1noc(C)c1S(=O)(=O)N(C)C[C@@H]1OCCCC[C@H](C)Oc2ccc(NC(=O)NC3CCCCC3)cc2C(=O)N([C@H](C)CO)C[C@H]1C	-1	-3	40
C[C@@H]1CN([C@@H](C)CO)C(=O)c2c(c3ccccc3n2C)-c2ccccc2CO[C@H]1CN(C)C(=O)c1cc(Cl)cc(Cl)c1	-3	-83*	x
c1cncc(CN2C[C@@H]3N[C@H](C2)C3c2ccc(-c3cccnc3)cc2)c1 (stereo not given in full)	-8	-69	x
